Assay results: PubChem BioAssay (NCATS)
Where “and” joins values, the source holds several entries; their conditions need not be identical. Equal values may be shown once. Results filed as inconclusive are left out. More than one record can exist for a structure, and the calls need not agree. Calls of active or inactive are those of the source. Unless noted, calls follow the shape of the dose curve; as a rule, active = well fitted curve in the direction sought with a large enough effect; inconclusive = small, poorly fitted or top-dose-only effect, or another doubt; inactive = no such curve, though single readings can be large; an effect the other way counts as inactive or inconclusive.

Columns and labels:
[1] = biological target: Calcium and integrin-binding protein 1 (Homo sapiens) (UniProt Q99828); experiment: Primary qHTS for Identification of Calcium Integrin Binding Protein 1 (CIB1) Competitor (AID 1508620);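 also: GST tagged CIB1 binding a fluorescein labelled alphaIIb integrin peptide tracer; top concentration of the series differs between compounds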
Sequence of Calcium and integrin-binding protein 1 (Homo sapiens) (Q99828 whole entry, looked up): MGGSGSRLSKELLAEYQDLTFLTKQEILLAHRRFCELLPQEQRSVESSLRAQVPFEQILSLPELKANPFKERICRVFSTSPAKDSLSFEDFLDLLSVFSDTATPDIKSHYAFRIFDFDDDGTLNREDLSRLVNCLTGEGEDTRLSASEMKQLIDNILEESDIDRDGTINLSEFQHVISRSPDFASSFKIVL
Summary of the method: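 Fluorescence polarization competition: GST-tagged CIB1 (1 uM final) preincubated with compound 15 min at room temperature, then FITC-labelled alphaIIb peptide (100 nM final) added. After 15 min at room temperature, polarization read at Ex 480/Em 540.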

[2] = Primary qHTS for small molecule stabilizers of the endoplasmic reticulum resident proteome: Secreted ER Calcium Modulated Protein (SERCaMP) assay (AID 1508630)
Summary of the method: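 The SH-SY5Y reporter protocol was run at 3 concentrations up to 38.3 uM (primary) or 11 concentrations (follow-up): 16 h compound, 100 nM thapsigargin for 4 h, then extracellular luciferase luminescence.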

[3] = A High-Content qHTS Against Drug Library for the Identification of Small Molecules that Inhibit DYT1 Early Onset Primary Dystonia-Associated Cell Pathology (AID 1645839; calls by dose curve; also: potency is read from the fitted curve at half-maximal effect)
Summary of the method: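 Cells were seeded and left for 24 h, then dosed with compound alongside tetracycline induction of mutant EGFP-TorsinA. They were incubated for 48 h, fixed in 4% paraformaldehyde, permeabilized and imaged for mislocalization (%pathology) and cell count.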

[4] = biological target: Cytochrome P450 2D6 (Homo sapiens) (UniProt P10635); experiment: Cytochrome P450 family 2 subfamily D member 6 (CYP2D6) small molecule antagonists: luciferase biochemical (cell-free) qHTS assay (AID 1645840; active = well fitted curve in the direction sought with a large enough effect in the repeat runs; an effect the other way counts as inactive or inconclusive; also: nearly all actives have a fitted effect of over 55% in size; also: potency is read from the fitted curve at half-maximal effect)
Sequence of Cytochrome P450 2D6 (Homo sapiens) (P10635 whole entry, looked up): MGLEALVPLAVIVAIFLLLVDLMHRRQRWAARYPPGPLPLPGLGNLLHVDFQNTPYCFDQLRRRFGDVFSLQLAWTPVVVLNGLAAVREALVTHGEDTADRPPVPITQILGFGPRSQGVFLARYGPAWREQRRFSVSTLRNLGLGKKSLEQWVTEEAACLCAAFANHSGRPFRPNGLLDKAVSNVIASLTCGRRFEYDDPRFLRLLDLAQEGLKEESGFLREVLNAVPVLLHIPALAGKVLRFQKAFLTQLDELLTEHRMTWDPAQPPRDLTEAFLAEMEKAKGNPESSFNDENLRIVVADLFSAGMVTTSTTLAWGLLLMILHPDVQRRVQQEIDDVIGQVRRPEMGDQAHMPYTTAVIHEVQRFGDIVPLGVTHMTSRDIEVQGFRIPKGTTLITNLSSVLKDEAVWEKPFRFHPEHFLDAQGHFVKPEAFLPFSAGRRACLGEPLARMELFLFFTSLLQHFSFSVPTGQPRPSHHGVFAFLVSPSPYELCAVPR
Summary of the method: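 P450-Glo CYP2D6 system: proluciferin substrate converted by enzyme to luciferin, read by luminescence proportional to activity. Enzyme-substrate mix with compound 10 min at room temperature, then NADPH regeneration 1 h before detection reagent.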

[5] = biological target: Cytochrome P450 2C9 (Homo sapiens) (UniProt P11712); experiment: Cytochrome P450 family 2 subfamily C member 9 (CYP2C9) small molecule antagonists: luciferase biochemical (cell-free) qHTS assay (AID 1645842; active = well fitted curve in the direction sought with a large enough effect in the repeat runs; an effect the other way counts as inactive or inconclusive; also: nearly all actives have a fitted effect of over 55% in size; also: potency is read from the fitted curve at half-maximal effect)
Sequence of Cytochrome P450 2C9 (Homo sapiens) (P11712 whole entry, looked up): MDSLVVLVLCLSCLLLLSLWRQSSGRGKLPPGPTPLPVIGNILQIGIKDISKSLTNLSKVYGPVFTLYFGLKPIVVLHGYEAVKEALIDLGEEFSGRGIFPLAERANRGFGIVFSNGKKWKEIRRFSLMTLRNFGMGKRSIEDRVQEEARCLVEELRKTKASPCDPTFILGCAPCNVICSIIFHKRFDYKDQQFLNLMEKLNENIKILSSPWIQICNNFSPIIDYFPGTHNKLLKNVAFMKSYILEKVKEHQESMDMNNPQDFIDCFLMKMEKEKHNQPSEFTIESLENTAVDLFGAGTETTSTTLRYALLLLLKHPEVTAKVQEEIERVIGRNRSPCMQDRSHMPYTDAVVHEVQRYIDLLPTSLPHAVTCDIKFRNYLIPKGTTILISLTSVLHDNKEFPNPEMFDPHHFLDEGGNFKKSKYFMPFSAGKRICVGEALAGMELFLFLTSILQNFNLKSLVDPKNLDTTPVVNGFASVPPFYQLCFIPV
Summary of the method: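 P450-Glo CYP2C9 system: proluciferin substrate with enzyme in mix containing 0.4% BSA, 10 min at room temperature, then NADPH regeneration solution added and incubated 1 h at 37C. Detection reagent stopped reaction; luminescence read after 20 min as RLU.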

[6] = Primary qHTS to identify inhibitors of SARS-CoV-2 cell entry (AID 1645846; calls by dose curve; also: nearly all actives have a fitted effect of over 45% in size; also: potency is read from the fitted curve at half-maximal effect); settings: activity change, negative = inhibition: at 57.1 µM (top of the series) unless noted
Summary of the method: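 HEK293-ACE2 (Expi293F, stable hACE2), 1500 cells/well, o/n 37C; cpd 23 nL pin, 1 h; MLV-PP w/ SARS-CoV-2-S (Wuhan-Hu-1, Δ19 C-term); 48 h 37C; Bright-Glo luminescence; normalized vs S-PP and bald PP.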

[7] = Primary qHTS for inhibitors of nuclear receptor binding SET domain protein 2 (NSD2) in an isogenic RCH-ACV NSD2 p.E1099K mutant (9B) (AID 1645876); also: nearly all actives have a fitted effect of over 70% in size; also: potency is read from the fitted curve at half-maximal effect
[8] = Primary qHTS for inhibitors of nuclear receptor binding SET domain protein 2 (NSD2) in an RCH-ACV wild type WT cells (2C) (AID 1645877); also: nearly all actives have a fitted effect of over 70% in size; also: potency is read from the fitted curve at half-maximal effect
[9] = Cell Viability qHTS for small molecule stabilizers of the endoplasmic reticulum resident proteome (AID 1508629); settings: cell viability counter-screen, 100 nM thapsigargin for final 4 h;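 also: potency is read from the fitted curve at half-maximal effect; compound exposure about 46 h in total before the viability read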
[10] = biological target: Cytochrome P450 3A4 (Homo sapiens) (UniProt P08684); experiment: Cytochrome P450 family 3 subfamily A member 4 (CYP3A4) small molecule antagonists: luciferase qHTS assay (AID 1645841; active = well fitted curve in the direction sought with a large enough effect in the repeat runs; an effect the other way counts as inactive or inconclusive; also: nearly all actives have a fitted effect of over 45% in size)
Sequence of Cytochrome P450 3A4 (Homo sapiens) (P08684 whole entry, looked up): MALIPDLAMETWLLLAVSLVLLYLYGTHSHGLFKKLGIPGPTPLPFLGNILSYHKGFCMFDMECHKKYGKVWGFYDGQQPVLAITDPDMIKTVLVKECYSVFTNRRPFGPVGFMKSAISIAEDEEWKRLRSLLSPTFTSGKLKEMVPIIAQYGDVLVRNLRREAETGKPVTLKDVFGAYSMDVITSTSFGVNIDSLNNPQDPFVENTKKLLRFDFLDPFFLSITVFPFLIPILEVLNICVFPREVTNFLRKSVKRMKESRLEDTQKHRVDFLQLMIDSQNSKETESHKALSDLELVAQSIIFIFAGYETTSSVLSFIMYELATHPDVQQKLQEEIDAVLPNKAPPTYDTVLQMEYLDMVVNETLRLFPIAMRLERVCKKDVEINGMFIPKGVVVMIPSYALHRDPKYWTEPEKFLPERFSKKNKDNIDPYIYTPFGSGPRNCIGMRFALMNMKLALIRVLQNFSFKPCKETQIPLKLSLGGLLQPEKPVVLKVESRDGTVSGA
Summary of the method: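 P450-Glo CYP3A4 enzyme with proluciferin substrate preincubated 10 min with compound at room temperature, then NADPH regeneration 1 h. Luciferin detection reagent added for 20 min; luminescence recorded. Ketoconazole positive control.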

[11] = Cytotoxicity counterscreen for inhibitors of SARS-CoV-2 cell entry (AID 1645845; calls by dose curve; also: nearly all actives have a fitted effect of over 50% in size; also: potency is read from the fitted curve at half-maximal effect)
Summary of the method: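 Counterscreen run in the same HEK293-ACE2 line as the pseudotyped-particle entry assay, without particles. Viability after 48 h at 37 C was read as ATP luminescence, scaled between cell-containing and cell-free wells.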

[12] = Counterscreen qHTS for small molecule stabilizers of the endoplasmic reticulum resident proteome: GLuc-NoTag assay (AID 1508627)
Summary of the method: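 Counterscreen line: SH-SY5Y-GLuc-NoTag. Seed, 5 h; compound, 19 h; thapsigargin 100 nM, 4 h; 37C/5% CO2. Readout: secreted GLuc luminescence, coelenterazine 0.07x final, no lysis.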

[13] = Confirmatory qHTS for small molecule stabilizers of the endoplasmic reticulum resident proteome: Secreted ER Calcium Modulated Protein (SERCaMP) assay (AID 1508628); also: potency is read from the fitted curve at half-maximal effect; nearly all actives have a fitted effect of over 40% in size
Summary of the method: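 Reporter secretion upon ER calcium depletion (100 nM thapsigargin, 4 h, 37C) is measured as medium luminescence with coelenterazine, after 16 h compound pretreatment of SH-SY5Y-GLuc-SERCaMP cells; primary at three concentrations up to 38.3 uM, follow-up at 11 (up to 76.6 uM).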

COc1ccc(C(=O)c2c(C)n(CCN3CCOCC3)c3ccccc23)cc1
active: Potency [4] 12.3 µM | Potency [5] 5.49 µM | Potency [6] 31.6 µM | Potency [7] 23.5 µM | Potency [8] 18.8 µM
inactive: Potency [1] | outcome [2] | Potency [3]

Oc1cccc2cccnc12
active: Potency [9] 20 µM
34.4 µM (active) and inactive: Potency [8]
31.6 µM (active) and inactive: Potency [3]
-23.4%: activity change, negative = inhibition [6]
inactive: outcome [2] | Potency [4] | outcome [10] | Potency [11]
15.4 µM (active) and inactive: Potency [7]

C=C1C[C@@H]2[C@H](CC[C@]3(C)C(=O)CC[C@@H]23)[C@@]2(C)C=CC(=O)C=C12
inactive: Potency [1] | Potency [4] | Potency [11]
active: Potency [7] 16.8 µM and 26.3 µM | Potency [8] 11.9 µM and 18.6 µM

C[C@]12CC[C@H]3[C@@H](CCC4=CC(=O)CC[C@@H]43)[C@@H]1CC[C@@H]2OC(=O)CCc1ccccc1
2.01%: activity change, negative = inhibition [6]
inactive: outcome [2] | Potency [3] | Potency [4] | outcome [10] | Potency [11] | Potency [8]
active: Potency [5] 27.5 µM

O=P1(NCCCl)OCCCN1CCCl (configuration not stated)
inactive: Potency [1] | outcome [2] | Potency [3] | Potency [11] | Potency [6] | Potency [7] | Potency [8]
-11%: activity change, negative = inhibition [6]

CCC(C(N)=O)N1CCCC1=O (configuration not stated)
inactive: Potency [1] | outcome [2] | Potency [3] | Potency [4] | Potency [5] | Potency [11] | Potency [7] | Potency [8]
-16.2%: activity change, negative = inhibition [6]

Cc1cc(SCc2sc(-c3ccc(C(F)(F)F)c(F)c3)nc2C)ccc1OCC(=O)O
inactive: Potency [1] | outcome [2] | Potency [11] | Potency [6] | Potency [7] | Potency [8]

Cn1cc(C2=C(c3cn(C4CCN(Cc5ccccn5)CC4)c4ccccc34)C(=O)NC2=O)c2ccccc21
active: Potency [5] 3.09 µM
inactive and 16.4 µM (active): Potency [7]
inactive: Potency [1] | outcome [2] | Potency [4] | Potency [11] | Potency [8]

OCCOc1ccccc1
inactive: Potency [1] | Potency [3] | Potency [4] | Potency [5] | Potency [11] | Potency [7] | Potency [8]

CC(=O)Nc1cc([As](=O)(O)O)ccc1O
-7.63%: activity change, negative = inhibition [6]
inactive: Potency [1] | Potency [3] | Potency [4] | Potency [5] | Potency [11] | Potency [7] | Potency [8]

NP(N)(=O)NC(=O)c1ccc(F)cc1
inactive: Potency [1] | outcome [2] | Potency [3] | Potency [4] | Potency [5] | Potency [7] | Potency [8]

C[C@]12CCC(=O)C(O)=C1CC[C@@H]1[C@@H]2CC[C@]2(C)C(=O)CC[C@@H]12
inactive: Potency [1] | outcome [2] | Potency [3] | Potency [4] | Potency [5] | Potency [11] | Potency [6] | Potency [7] | Potency [8]

NCCc1cc(O)c(O)cc1O
inactive: outcome [2] | Potency [3] | Potency [4] | Potency [5]

CCN(C(C)=O)c1cccc(-c2ccnc3c(C#N)cnn23)c1
inactive: Potency [1] | outcome [2] | Potency [3] | Potency [4] | Potency [7]

CN1C(=S)CN=C(c2ccccc2)c2cc(Cl)ccc21
inactive: Potency [1] | outcome [2] | Potency [3]
active: Potency [5] 12.3 µM

CC1OC(C)OC(C)O1 (configuration not stated)
inactive: Potency [1] | outcome [2] | Potency [3] | Potency [4] | Potency [5] | Potency [7] | Potency [8]

CCC(=O)C(CC(C)N(C)C)(c1ccccc1)c1ccccc1 (configuration not stated)
inactive: Potency [12] | Potency [5]
active: Potency [13] 35.5 µM | Potency [4] 0.898 µM | Potency [7] 34.7 µM | Potency [8] 30.9 µM

Clc1ccc(CCC(Cn2ccnc2)Sc2c(Cl)cccc2Cl)cc1 (configuration not stated)
inactive: Potency [1] | outcome [2]
active: Potency [4] 0.55 µM | Potency [5] 0.0123 µM | Potency [7] 18.8 µM and 18.6 µM | Potency [8] 11.9 µM and 20.9 µM

COC1(CS(=O)c2ccccc2)CCN(CCc2c[nH]c3ccc(F)cc23)CC1 (configuration not stated)
inactive: Potency [1] | outcome [2] | Potency [11]

CC[N+]1(C)CCCC(OC(=O)C(O)(c2ccccc2)c2ccccc2)C1 (configuration not stated)
active: Potency [4] 2.75 µM
inactive: Potency [1] | Potency [3] | Potency [5] | Potency [7] | Potency [8]

COc1ccc(Cc2nccc3cc(OC)c(OC)cc23)cc1OC
active: Potency [4] 4.9 µM | Potency [5] 9.77 µM | Potency [11] 7.94 µM | Potency [7] 11.8 µM | Potency [8] 5.25 µM
inactive: outcome [2] | Potency [3]

O=C(O)c1ccc2[nH]cc(CCCCN3CC=C(c4ccccc4)CC3)c2c1
inactive: Potency [1] | outcome [2] | Potency [3] | Potency [5] | Potency [7] | Potency [8]
active: Potency [4] 15.5 µM

C[C@@H]1[C@@H](CC(C[C@H]2O[C@@H]3O[C@]4(C)CC[C@@H]5[C@H](C)CC[C@@H]([C@H]2C)[C@@]35OO4)C[S+](=O)([O-])c2ccc(COC(=O)N(C)C)cc2)O[C@@H]2O[C@]3(C)CC[C@H]4[C@H](C)CC[C@@H]1[C@@]24OO3 (some centres not stated)
inactive: outcome [2]
